Data published in a collection of fitness landscapes (doi:10.1016/j.celrep.2020.107928).
In all, about 81,000 sequences were measured (“one-hybrid fitness for binding parS DNA”: median about -0.17, highest 2% from about 0.51 on). The sample holds the highest values, similar sequences and a random draw of the others, so the mix is not that of the screen.

B1: Caulobacter ParB omega fusion; a variant is named by its letters at X, in order, B8GW30 (parent)
chain: MESVVVGEPGMSEGRRGLGRGLSALLGEVDAAPAQAPGEQLGGSREAPIEILQRNPDQPRRTFREEDLEDLSNSIREKGVLQPILVRPSPDTAGEYQIVAGERAWRAAQRAGLKTVPIMVRELDDLAVLEIGIIENVQRADLNVLEEALSYKVLMEKFERTQENIAQTIGKSXSHVANXMRLLXLPDEVQSYLVSGELTAXHARAIAAAADPVALAKQIIEGGLSVRETEALARKAPNLSAGKSKGGRPPRVKDTDTQALESDLSSVLGLDVSIDHRGSTGTLTITYATLEQLDDLCNRLTRGI

Variants of: B1
Assay: one-hybrid fitness for binding parS DNA (scaled: cognate 1, non-cognate 0); higher = stronger binding
Conditions: with parS DNA site
How it was run: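 Fitness is the rescaled log change in variant-to-wild-type read ratio, measured by Illumina sequencing of plasmids before and after bacterial one-hybrid selection. The scale puts cognate at 1 and non-cognate at 0. Selection of Caulobacter ParB libraries, four specificity codons randomised, took place in E. coli USO with a HIS3 reporter, site 19 bp from the promoter, over 48 hours at 37°C on M9-minus-histidine with 0.1 mM IPTG and 5 mM 3-AT.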

Variant	one-hybrid fitness for binding parS DNA
YWPS	≤ 0.2
CLAE	≤ 0.2
SEHQ	0.354
DVPP	≤ 0.2
PLMI	≤ 0.2
HVLG	≤ 0.2
AYDG	≤ 0.2
RCDG	0.959
RPDG	≤ 0.2
RDDG	≤ 0.2
EYDG	≤ 0.2
SQTL	≤ 0.2
RKIF	≤ 0.2
RSIH	≤ 0.2
RKIC	0.811
RCIC	0.906
RSIN	0.269
RAPC	0.485
RDIC	≤ 0.2
RSIC	0.718
RPIC	≤ 0.2
RAIC	0.782
RAIM	0.209
RKPC	0.488
ARLT	≤ 0.2

Variant	one-hybrid fitness for binding parS DNA
THAD	≤ 0.2
PYVA	≤ 0.2
HQCG	≤ 0.2
HLKN	≤ 0.2
RHIC	0.651
RHIN	≤ 0.2
RHPC	0.367
RNKP	≤ 0.2
RNKD	≤ 0.2
RNKC	0.917
RNVR	≤ 0.2
RNVC	0.599
RNVF	≤ 0.2
IKLC	≤ 0.2
LQAE	≤ 0.2
IYHY	≤ 0.2
VEVT	≤ 0.2
NPKT	≤ 0.2
ITLC	≤ 0.2
ARFV	≤ 0.2
RIVF	0.378
RIKN	0.451
RIKK	≤ 0.2
RIVG	0.946
RIVR	≤ 0.2

Variant	one-hybrid fitness for binding parS DNA
RIKG	0.959
HGLV	≤ 0.2
DGHT	≤ 0.2
QIRE	≤ 0.2
RTIC	0.912
RTPF	≤ 0.2
RTIY	0.418
RTPC	0.625
RTIM	0.279
QSQK	≤ 0.2
CSYS	≤ 0.2
TQQS	≤ 0.2
RYDC	0.949
RYNC	0.86
RYDQ	0.223
RYNN	0.364
RYDY	0.422
RYNP	≤ 0.2
PYET	≤ 0.2
QEHT	≤ 0.2
KIRI	≤ 0.2
THLT	≤ 0.2
CDLR	≤ 0.2
NINA	≤ 0.2
RINA	0.596

Variant	one-hybrid fitness for binding parS DNA
RIDA	0.55
GNPS	≤ 0.2
RCND	≤ 0.2
VLGC	≤ 0.2
NLPL	≤ 0.2
PQIT	≤ 0.2
SCSQ	≤ 0.2
QQAG	≤ 0.2
RKPD	≤ 0.2
RKIN	0.322
RKIH	≤ 0.2
RKPG	0.552
RKPP	≤ 0.2
RKIG	0.855
MVDG	≤ 0.2
KIKY	≤ 0.2
NDWV	≤ 0.2
VADQ	≤ 0.2
INHN	≤ 0.2
RTRW	0.542
RTYW	0.262
RTKW	0.668
